Measured values as given in PubChem BioAssay AID602449 (Sanford-Burnham Center for Chemical Genomics, 2012).
Out of some 360,000 compounds screened, about 5,000 (1.4%) were called active. This excerpt belongs to a sample that is enriched for actives. A number with no mark means an inactive call.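 The calls were made as follows: active = inhibition of 50% or more, scaled per plate between neutral and stimulator controls; inactive = the rest.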

Assay: mitochondrial permeability transition pore inhibitors, primary screen, biochemical, isolated mouse mitochondria, absorbance (AID 602449);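 also: 0% = DMSO wells given calcium and 100% = 1 mM EGTA wells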
Conditions: Ca2+ swelling absorbance, 30 min, at 10 µM, stronger effect = higher value

Compound	inhibition
CC(=O)Nc1ccc(NS(=O)(=O)c2ccc3c(c2)NC(=O)CC(=O)N3)cc1	-1.8%
Cc1ccc(-c2ccc(=O)n(Cc3ccc(F)cc3Cl)n2)cc1	0%
CCCCOc1ccc(CSC(=N)N)cc1[N+](=O)[O-]	112% (active)
CCCCCCNCCn1cnc2c(N)ncnc21	-0.8%
CCN1N=C(c2ccccc2)CCC1=O	-2.4%
Cc1noc(C)c1S(=O)(=O)Nc1cc(C(F)(F)F)ccc1N1CCOCC1	4.6%
COC(=O)C1CC2=C(CC(C)(C)CC2=O)N(c2ccccc2)C1=O (stereo not given)	-0.8%
CN(Cc1cccs1)C(=O)Cc1c[nH]c2ccccc12	0.8%
Oc1c(Br)cccc1/C=N/Nc1c(F)c(F)c(F)c(F)c1F	102% (active)
CC(=O)N1CCC(C(=O)Nc2nc(-c3ccccc3)ns2)CC1	-2%
CCc1ccccc1NC(=O)CN(C)C(=O)COc1ccc(C)nc1[N+](=O)[O-]	14.3%
O=C(Cc1ccccc1)Nc1c(C(=O)N2CCCCCC2)cnn1-c1ccccc1	-1.2%
CN(c1ccccc1)S(=O)(=O)c1ccc(Cl)c(C(=O)OCC(N)=O)c1	1.9%
O=C(CCn1nnc2ccccc2c1=O)N[C@@H](Cc1c[nH]c2ccccc12)C(=O)O	1.4%
COCCNc1nc(NCc2ccc(NC(C)=O)cc2)c2sccc2n1	-1.4%
Cc1nc(NCCN)c(C#N)c2c1COC(C)(C)C2	-1%
Cc1cc(C(=O)O)c(S(C)(=O)=O)s1	0%
CC1CCCC(NC(=O)c2cccc(N3CCCC3=O)c2)C1C (stereo not given)	-0.6%
CCCCNC(=S)NNC(=O)c1cc(C)on1	-1.2%
COc1ccc(C(=O)c2c(C)oc3cc([N+](=O)[O-])c(O)c([N+](=O)[O-])c23)cc1	3.3%
CCCc1cc(=S)n2c([nH]c3ccccc32)c1C#N	94.4% (active)
COc1ccc(NC(=O)CSc2ccc(-c3ccco3)nn2)c(OC)c1	0.7%
CCC(=O)OCc1c(C(F)(F)F)nn(C)c1Oc1cccc(C(F)(F)F)c1	1.5%
Cc1cc(Cl)ccc1-c1nc(NCCN(C)C)nc2ccsc12	1.8%

Compound	inhibition
COc1cccc(NC(=O)CN(C)C(=O)CSC(=S)N2CCCC2)c1	-0.1%
Cc1cc(C)cc(OCC(=O)Nc2ccc(S(=O)(=O)Nc3ccccn3)cc2)c1	3.7%
CC1CCCCC1NCC(=O)Nc1ccccc1C(=O)Nc1ccccc1 (stereo not given)	1.8%
S=C(NCC1COc2ccccc2O1)Nc1ccc(Br)cc1 (stereo not given)	91.4% (active)
COc1ccc(CCNS(=O)(=O)c2cn(C)nc2C)cc1	-0.3%
CC(=O)c1c(C)oc2ccc(NS(=O)(=O)c3ccccc3)cc12	-0.4%
N#Cc1nc(N)nc(N(c2ccccc2)c2ccccc2)n1	0%
CCOc1cc2[nH]c(=O)n(CCC(=O)NCc3ccc(OC)cc3)c(=O)c2cc1OCC	-0.2%
CCOC(=O)C1C(=O)OC2(CCCC2)C1C(=O)OCC (stereo not given)	-1.2%
Cc1cccc(C(=O)OC(C)CN2CCN(C)CC2)c1 (stereo not given)	-1.6%
Fc1ccc2nc(Nc3nc4c(s3)CCCC4)sc2c1	5.3%
CCC(C)(C)c1ccc(Oc2ccc(NC(=O)COC(=O)C3=COCCO3)cc2)cc1	79.2% (active)
CC1(c2ccc3ccccc3c2)NC(=O)NC1=O (stereo not given)	0.6%
COc1ccc(NS(=O)(=O)c2ccc(N3CCN(CCO)CC3)c([N+](=O)[O-])c2)cc1	2.1%
CN(Cc1cccnc1)C(=O)c1cc(COc2ccc3ncccc3c2)on1	98.2% (active)
COC(=O)[C@]12CCCCC=C1N(Cc1ccccc1)C(=O)[C@H](CC(=O)NCc1ccc(C)o1)C2	-0.1%
CN(C)S(=O)(=O)c1cccc(NC(=O)Cc2ccsc2)c1	0.2%
Cc1ccc(C(=O)Nc2c(-c3ccccc3)[nH][nH]c2=O)cc1	-0.8%
CCOC(=O)N1CCC(NC(=O)C(NS(=O)(=O)c2ccc3c(c2)CCN3C(=O)CC)C(C)C)CC1 (stereo not given)	-0.2%
O=C1CCCCC1Sc1ccc(Cl)cc1[N+](=O)[O-] (stereo not given)	-0.4%
Cc1ccc(S(=O)(=O)N(C)C)cc1NC(=O)COC(=O)/C=C/c1cccs1	-1.3%
CC(C)c1ccccc1OCC(O)CN(CC(O)COc1cccc2ccccc12)C(C)C (stereo not given)	61.5% (active)
O=C(CSc1ccccc1)Nc1nnc(/C=C/c2ccccc2)s1	2.2%
COc1ccc(S(=O)(=O)N2CCN(CC(=O)NCC3(N4CCOCC4)CCCCC3)CC2)cc1	0.2%

Compound	inhibition
CC1=C(C(=O)N(C)C)CC(CC(=O)NCCc2ccccn2)C(=O)N1CCC1=CCCCC1 (stereo not given)	-0.3%
COc1cccc(N(C(=O)c2snc(C(N)=O)c2N)C(C(=O)NCC2CCCO2)c2c[nH]c3ccccc23)c1 (stereo not given)	-1.8%
CCc1cc2c(N3CCN(c4nnc(CC)s4)CC3)ncnc2s1	58.3% (active)
CC(C)=C1SC(N2CCN(c3ccc(C)c(Cl)c3)CC2)=NC1=O	2.6%
S=C(Nc1ccccc1)Nc1ccc2ccccc2c1	67.5% (active)
CSCCC(NC(=O)c1cc([N+](=O)[O-])cc([N+](=O)[O-])c1)c1nc2ccccc2[nH]1 (stereo not given)	50.8% (active)
CC1CCN(C(=O)c2ccccc2NC(=O)Cc2ccccc2)CC1	2%
COc1cc(OC)cc(C(=O)NCC(=O)OCc2csc(-c3ccccc3)n2)c1	-4.3%
CCOCCCNC(=O)C1(O)c2cc(Br)ccc2NC(=O)N1c1ccc(C)c(C)c1 (stereo not given)	0.7%
c1ccc2cc3c(NCCN4CCOCC4)ccnc3cc2c1	1.4%
CCC(C)NC(=O)c1ccccc1NC(=O)c1ccccc1N(C)S(C)(=O)=O (stereo not given)	0.4%
Nc1nnc(SCC(=O)Nc2ccc3nc(SCC(=O)Nc4ccccc4)sc3c2)s1	95.5% (active)
O=C(Cn1cnc2ccccc2c1=O)NCC1COc2ccccc2O1 (stereo not given)	-0.6%
COc1ncnc2c1N=C1CC(C)(C)CC(N)=C1S2	0.5%
CCCCCCCCCCCCN1C(=O)CSC1c1cccnc1 (stereo not given)	62.4% (active)
COCCCNC(=O)C1CCN(c2ccc(N3CCOCC3)nn2)CC1	0.3%
S=C(NCc1ccc(Cl)cc1)NC1CCCCC1	67.6% (active)
Cc1ccc(-n2c(C)cc(C(=O)CSc3nnc4ccccn34)c2C)cc1	5%
Cc1cc(Cl)c2oc(C(=O)NC(C)c3ccncn3)c(C)c2c1 (stereo not given)	-0.4%
CCOc1ccc(S(=O)(=O)N2CCC(C(=O)NCc3ccccn3)CC2)cc1Cl	-0.8%
Cn1c(=O)c(C(=O)Nc2ncccn2)c(O)c2ccccc21	-1.3%
Cc1cc(Cl)c(S(=O)(=O)NCCC(=O)O)cc1OCC(N)=O	-1.7%
CN(C)C(=O)N=NC(=O)N(C)C	4.3%
O=C1[C@@H]2C(c3cccnc3)=NO[C@@H]2C(=O)N1c1ccc(Cl)cc1Cl	2.7%

Compound	inhibition
Fc1cc(F)c2nc(Nc3nc4c(F)cccc4s3)sc2c1	94.3% (active)
Cc1cc2nc(SCCN3CCOCC3)[nH]c2cc1C	0%
Cc1ccc(N(Cc2ccccc2O)C(=O)c2ccccc2F)cc1	0.4%
Cc1cccc(NC(=S)N(CCN(C)C)C(C)c2ccco2)c1 (stereo not given)	-2.1%
O=C(CSc1nc2[nH]c(=O)[nH]c(=O)c2s1)Nc1cccc(F)c1	-0.6%
CCCC(C(=O)OCCN(CC)CC)(c1ccccc1)c1ccccc1	85.7% (active)
Cc1ccc(SCCSc2ncccn2)cc1	1.5%
O=C(Nc1nsc(-c2ccccc2)n1)c1ccncc1	0.9%
Cc1nnc(NC(=O)Nc2ccc(Cl)c(Cl)c2)s1	88.5% (active)
NC(=O)Cn1c(=O)oc2ccccc21	-0.1%
O=C(Nc1ccc(OC(F)(F)F)cc1)c1ccc2c(c1)no[n+]2[O-]	82.5% (active)
Cc1cc(C)n2nc(C(=O)OCC(=O)N(CCC#N)c3ccc(F)cc3)nc2n1	-0.4%
COc1cc(NC(=O)Nc2ccc(C)cc2)cc([N+](=O)[O-])c1	104% (active)
COc1ccc(C(C)(O)c2nc(-c3cc(F)cc(F)c3)cs2)cc1 (stereo not given)	1.2%
Cc1nc(C)c2c(c1C(F)(F)F)-c1ccccc1C2(F)F	-0.4%
CC(=O)c1cccc(NC(=O)c2cc(C)nn2-c2ccccc2)c1	-1.3%
O=C(N/N=C\c1cc(Br)c(Br)o1)C1COc2ccccc2O1 (stereo not given)	3.3%
CCOC(=O)C1CCCN(C(=O)c2cccc3ccccc23)CC1 (stereo not given)	0%
CCOC(=O)c1oc2c(CN3CCN(C)CC3)c(O)ccc2c(=O)c1-c1ccc(Br)cc1	9.1%
O=C(C/C(=N\NC(=O)c1ccccc1Br)C(F)(F)F)c1cccs1	59.2% (active)
Clc1ccccc1Nc1nc(NCc2cccs2)nc2ccsc12	3%
COc1ccc(-c2noc(CCC(=O)N3CCN(c4cccc(C)c4)CC3)n2)cc1	0.4%
CC(Nc1ccccc1)c1cccnc1 (stereo not given)	-1.4%
